Test results as given in PubChem BioAssay AID1259418 (Broad Institute, 2018).
About 840 (25%) of roughly 3,400 compounds were called active. Another 11% or so got no clear call; they are omitted. The list is a sample of the results. Results with a measured potency or affinity are listed apart. A number with no mark means an inactive call.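 The calls were made as follows: active = fitted half-maximal concentration of signal decrease at or below twice the sample's top tested concentration; inconclusive = flat curve between -70 and -30 percent, or poor fit; inactive = flat within 30 percent, signal rise, or potency above limit.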

Assay: T. gondii growth inhibition with IFN-gamma, dose response, cell-based, ME49Luc, HeLa, luciferase, 72 h (AID 1259418)
Conditions: T. gondii ME49Luc in IFN-y HeLa, active compounds read low, -100% = high-dose IFN-γ control wells; at 19.5 µM unless noted

Q: Which max activity does the source give for `CCc1ccc(NC(=O)N2CCc3nc(-c4ccc(OC)c(OC)c4)sc3C2)cc1` here?
A: The max activity was 7.81% [at 0.16 µM].

Q: For `O=C1CCc2cc(NC(=O)c3cccnc3)ccc2N1`, which max activity is on record?
A: Its max activity is 9.01% [at 1.35 µM].

Q: For `Cc1ccc(-c2coc(-c3ccc(NC(=O)c4c(F)cccc4F)cc3)n2)cc1`, which max activity is on record?
A: Its max activity is 20.4% [at 5 µM].

Q: For `Cc1ccc(-c2nc3c(s2)CN(S(=O)(=O)c2ccc(F)cc2)CC3)cc1`, which max activity is on record?
A: The max activity was 8.68% [at 10 µM].

Q: Which max activity does the source give for `CCc1nc(OCC(=O)Nc2ccc(C(C)C)cc2)c2ccccc2n1` here?
A: The max activity was 25.6% [at 10 µM].

Q: With `COc1ccc(-c2nc(Nc3ccccc3Cl)c3ccccc3n2)cc1` as the molecule, how does the max activity read?
A: The max activity was -9.71% [at 0.35 µM].

Q: Which max activity does the source give for `COc1cccc(CNC(=O)Nc2ccc(-c3nc(-c4ccccc4)co3)cc2)c1` here?
A: The max activity was 78.4%.

Q: With `Cc1cccc(-c2nc(Cn3nnc(-c4nc(-c5ccccc5Br)no4)c3C)c(C)o2)c1` as the molecule, how does the max activity read?
A: Its max activity is 9.01% [at 2.6 µM].

Q: For `CCCCNC(=O)CCC1N=C2c3ccccc3N=C(SCc3ccc(C)cc3)N2C1=O` (stereo not drawn), which max activity is on record?
A: Its max activity is 25.3% [at 2.6 µM].

Q: With `CN(C)c1cccc(C(=O)N2CCC3(CC2)Nc2ccc(Cl)cc2-n2cccc23)c1` as the molecule, how does the max activity read?
A: The max activity was -25.9% [at 10 µM].

Q: With `Cc1nc(OCC(=O)Nc2cc(Cl)ccc2Cl)c2ccccc2n1` as the molecule, how does the max activity read?
A: Its max activity is 20.7% [at 0.68 µM].

Q: For `CCCc1ccc(S(=O)(=O)Nc2ccc(-c3nc(-c4ccc(C)cc4C)co3)cc2)cc1`, which max activity is on record?
A: Its max activity is -16.7% [at 0.16 µM].

Q: Which max activity does the source give for `Cc1ccc(-c2coc(-c3ccc(NS(=O)(=O)c4cccc(Cl)c4)cc3)n2)c(C)c1` here?
A: The max activity was -22.9%.

Q: For `Cc1ccc(S(=O)(=O)Nc2ccc(-c3nc(-c4ccc(C)cc4C)co3)cc2)cc1`, which max activity is on record?
A: The max activity was 12.9% [at 0.16 µM].

Q: With `Cc1ccc(-c2coc(-c3ccc(NS(=O)(=O)c4ccc(C(C)(C)C)cc4)cc3)n2)c(C)c1` as the molecule, how does the max activity read?
A: Its max activity is -14.9%.

Q: With `Cc1ccc(-c2coc(-c3ccc(NS(=O)(=O)c4ccc(N5CCCC5=O)cc4)cc3)n2)c(C)c1` as the molecule, how does the max activity read?
A: Its max activity is -11% [at 0.68 µM].

Q: Which max activity does the source give for `Cc1ccc(-c2coc(-c3ccc(NS(=O)(=O)c4cccc(Cl)c4C)cc3)n2)c(C)c1` here?
A: Its max activity is 16.4% [at 2.6 µM].

Q: For `Cc1ccc(-c2coc(-c3ccc(NS(=O)(=O)c4ccc(C(C)C)cc4)cc3)n2)c(C)c1`, which max activity is on record?
A: The max activity was -13.7%.

Q: Which max activity does the source give for `COc1ccc(S(=O)(=O)Nc2ccc(-c3nc(-c4ccc(C)cc4C)co3)cc2)cc1` here?
A: Its max activity is 26.2% [at 5 µM].

Q: For `Cc1nc(OCC(=O)Nc2ccccc2Br)c2ccccc2n1`, which max activity is on record?
A: Its max activity is 28.1% [at 0.16 µM].

Q: Which max activity does the source give for `Cc1ccc(C)c(-c2nc(CN3CCc4c(sc5c4CCCC5)C3c3ccccc3)c(C)o2)c1` (stereo not drawn) here?
A: Its max activity is 15.8%.

Q: For `COc1ccccc1-c1nc(Cn2nnc(-c3nc(-c4ccc5c(c4)OCO5)no3)c2C)c(C)o1`, which max activity is on record?
A: The max activity was 8.21% [at 0.35 µM].

Q: For `O=C(Nc1ccc(-c2nc(-c3ccccc3)co2)cc1)Nc1cccc(Cl)c1`, which max activity is on record?
A: The max activity was 19.9% [at 0.16 µM].

Q: For `O=C(c1cccnc1)N1CCC2(CC1)Nc1ccc(Cl)cc1-n1cccc12`, which max activity is on record?
A: Its max activity is -27.3% [at 0.16 µM].

Q: Which max activity does the source give for `CCOc1ccc(N2CC(NC(=O)C(=O)c3c[nH]c4ccccc34)CC2=O)cc1` (stereo not drawn) here?
A: Its max activity is 10.2% [at 10 µM].

Q: With `O=C(NC1CC(=O)N(c2ccc(Cl)cc2)C1)C(=O)c1c[nH]c2ccccc12` (stereo not drawn) as the molecule, how does the max activity read?
A: Its max activity is 22.9% [at 2.6 µM].

Q: For `O=C(Nc1ccc(-c2nc(-c3ccccc3)co2)cc1)Nc1ccc(Br)cc1F`, which max activity is on record?
A: The max activity was 58.9% [at 10 µM].

Q: With `Cc1ccc(Cn2c(=O)c3nn(C)cc3n3c(=O)n(Cc4nc(-c5ccc(C)cc5)oc4C)nc23)cc1` as the molecule, how does the max activity read?
A: Its max activity is 11.5% [at 2.6 µM].

Q: With `Cc1oc(-c2ccccc2)nc1Cn1nc2n(Cc3ccc(F)cc3)c(=O)c3nn(C)cc3n2c1=O` as the molecule, how does the max activity read?
A: The max activity was 15.8%.

Q: Which max activity does the source give for `Cc1cccc(NC(=O)Nc2ccc(-c3nc(-c4ccccc4)co3)cc2)c1` here?
A: The max activity was 16.2% [at 0.16 µM].

Q: Which max activity does the source give for `CN1C(=O)CCc2cc(NC(=O)CC3CCCCC3)ccc21` here?
A: Its max activity is 8.53%.

Q: Which max activity does the source give for `CN1C(=O)c2cc(NC(=O)c3cccc(F)c3)ccc2OC[C@@H]2O[C@@H](CC(=O)NCC3CCCCC3)CC[C@@H]21` here?
A: The max activity was -24.1%.

Q: With `COc1ccc(-c2nc(Nc3cccc(Cl)c3)c3ccccc3n2)cc1` as the molecule, how does the max activity read?
A: Its max activity is 22.1% [at 0.35 µM].

Q: Which max activity does the source give for `CCN(CC)C(=O)C1Cn2ccnc2C2(CCN(CC(C)C)CC2)O1` (stereo not drawn) here?
A: The max activity was 37.9%.

Q: Which max activity does the source give for `O=C(NCCc1csc(-c2ccccc2)n1)C1CCN(C(=O)Cc2cccs2)CC1` here?
A: Its max activity is 5.42% [at 0.35 µM].

Q: Which max activity does the source give for `Cn1nnc2c(NCCSc3c[nH]c4ccccc34)ncnc21` here?
A: Its max activity is 5.75% [at 0.16 µM].

Q: Which max activity does the source give for `O=C1CCc2cc(NC(=O)C3CC3)ccc2N1` here?
A: Its max activity is -5.5% [at 5 µM].

Q: For `CN1C(=O)CCc2cc(NC(=O)C3CCCC3)ccc21`, which max activity is on record?
A: Its max activity is 11.7%.

Q: Which max activity does the source give for `CC(C)N1CCC(c2ccnc3c(C(=O)N4CCCN(C)CC4)ncn23)CC1` here?
A: The max activity was 39%.

Q: Which max activity does the source give for `Cc1ccc(S(=O)(=O)N2CCC3(CC2)NCCN=C3NCc2cccc(F)c2)cc1C` here?
A: Its max activity is 6.41% [at 5 µM].

Q: Which max activity does the source give for `Cc1ccc(S(=O)(=O)N2CCC3(CC2)NCCN=C3NCc2ccc(F)c(Cl)c2)c(C)c1` here?
A: The max activity was 14% [at 5 µM].

Q: Which max activity does the source give for `COc1ccccc1CCC(=O)N1CCC[C@@H]1C(=O)NCCc1csc(-c2ccccc2)n1` here?
A: The max activity was -10.5%.

Q: Which max activity does the source give for `Cc1nc(N2CCCC2)nc2c1CCN(S(=O)(=O)c1ccccc1)CC2` here?
A: The max activity was 10.7% [at 10 µM].

Q: Which max activity does the source give for `Cc1ccc(S(=O)(=O)N2CCC3(CC2)NCCN=C3NCc2ccc(F)cc2)cc1C` here?
A: Its max activity is 30.3% [at 5 µM].

Q: Which max activity does the source give for `CCC1CCCCN1S(=O)(=O)c1cc(-c2nc(C)c(C)s2)sc1C` (stereo not drawn) here?
A: The max activity was 7.15% [at 0.68 µM].

Q: With `Cc1nc(CCNC(=O)[C@H]2CCCN2S(=O)(=O)c2cnn(C(F)F)c2C)cs1` as the molecule, how does the max activity read?
A: Its max activity is 13.7% [at 10 µM].

Q: Which max activity does the source give for `Cc1ccc2c(c1C)-n1cccc1C1(CCN(C(=O)c3cccnc3)CC1)N2` here?
A: The max activity was 5.96% [at 0.68 µM].

Q: For `COc1ccccc1C#Cc1ccc([C@H]2[C@@H](CO)N3CCCCN(C(=O)C4CCC4)C[C@H]23)cc1`, which max activity is on record?
A: The max activity was -7.46% [at 0.08 µM].

Q: With `COc1ccccc1C#Cc1ccc([C@@H]2[C@H](CO)N3CCCCN(C(=O)C4CCC4)C[C@@H]23)cc1` as the molecule, how does the max activity read?
A: Its max activity is 14.6% [at 5 µM].

Q: For `Cc1cccc(-c2nc(Cn3nnc(-c4nc(-c5ccc6c(c5)OCO6)no4)c3C)c(C)o2)c1`, which max activity is on record?
A: The max activity was -10.5% [at 0.16 µM].

Q: For `Cc1ccc(CNc2nc(-c3ccc(Cl)cc3)nc3ccccc23)o1`, which max activity is on record?
A: The max activity was 42.3%.

Q: With `Cc1ccc(NC(=O)Nc2ccc(-c3nc(-c4cc(C)ccc4C)co3)cc2)cc1` as the molecule, how does the max activity read?
A: The max activity was 5.44% [at 2.6 µM].

Q: With `COc1cccc(CNC(=O)Nc2ccc(-c3nc(-c4ccc(C)cc4C)co3)cc2)c1` as the molecule, how does the max activity read?
A: The max activity was 20.1%.

Q: With `COc1ccccc1CN1CCc2nc(SCc3nc(-c4ccc(C)cc4)oc3C)[nH]c(=O)c2C1` as the molecule, how does the max activity read?
A: The max activity was 34.1%.

Q: With `COc1ccc(-c2nc(N3CCC(c4ccccc4)C3)c3ccccc3n2)cc1` (stereo not drawn) as the molecule, how does the max activity read?
A: Its max activity is -14.1% [at 2.6 µM].

Q: Which max activity does the source give for `Clc1ccc(-c2nc(N3CCN(C4CCCCC4)CC3)c3ccccc3n2)cc1` here?
A: Its max activity is 19% [at 0.16 µM].

Q: For `Clc1ccc(-c2nc(N3CCC(Cc4ccccc4)CC3)c3ccccc3n2)cc1`, which max activity is on record?
A: The max activity was 11.8%.

Q: For `CC1CCN(c2nc(-c3ccc(Cl)cc3)nc3ccccc23)CC1`, which max activity is on record?
A: Its max activity is 5% [at 10 µM].

Q: For `O=C(c1ccc(F)cc1)N1c2ccccc2Sc2ccc(C(F)(F)F)cc21`, which max activity is on record?
A: Its max activity is -23.5% [at 0.08 µM].

Q: For `Cc1ccc(-c2cc(C(=O)Nc3ccc4c(c3)CCC(=O)N4)c3ccccc3n2)cc1C`, which max activity is on record?
A: Its max activity is 6.1% [at 1.35 µM].

Q: Which max activity does the source give for `CCc1onc(C)c1C1CCCN1Cc1cn(CC(=O)OC)c2ccc(OC)cc12` (stereo not drawn) here?
A: Its max activity is 13.3% [at 5 µM].

Q: Which max activity does the source give for `COc1ccc(-c2nc3c(s2)CN(C(=O)Nc2ccc(C)cc2Cl)CC3)cc1` here?
A: The max activity was 78.4%.

Q: For `O=C(c1cnccn1)N1CC(=O)N2[C@H](CO)[C@H](c3ccc(-c4cccc(F)c4)cc3)[C@@H]2C1`, which max activity is on record?
A: Its max activity is 25.7%.

Q: Which max activity does the source give for `O=C(c1cnccn1)N1CC(=O)N2[C@H](C1)[C@@H](c1ccc(-c3cccc(F)c3)cc1)[C@@H]2CO` here?
A: Its max activity is 6.32%.

Q: With `O=C(Nc1ccc(F)cc1)N1CC(=O)N2[C@@H](CO)[C@@H](c3ccc(C4=CCCC4)cc3)[C@@H]2C1` as the molecule, how does the max activity read?
A: The max activity was 25.4% [at 10 µM].

Q: With `CCOc1ccccc1-c1noc(-c2nnn(Cc3nc(-c4ccc(OC)cc4)oc3C)c2C)n1` as the molecule, how does the max activity read?
A: The max activity was 9.41% [at 1.35 µM].

Q: Which max activity does the source give for `COC(=O)c1ccccc1NC(=O)Nc1ccc(-c2nc(-c3ccc(C)cc3C)co2)cc1` here?
A: The max activity was 13.8% [at 0.16 µM].

Q: For `CSCc1noc(CN2CCCC3(C2)CN(C)C(=O)O3)n1` (stereo not drawn), which max activity is on record?
A: Its max activity is 41.2%.

Q: With `COc1cc(OC)cc(-c2noc(-c3nnn(Cc4nc(-c5ccccc5OC)oc4C)c3C)n2)c1` as the molecule, how does the max activity read?
A: The max activity was 6.32% [at 0.68 µM].

Q: With `Cc1ccc(-c2nc(CN3CCN(C(=O)Nc4cc(C)cc(C)c4)CC3)c(C)o2)cc1` as the molecule, how does the max activity read?
A: Its max activity is 9.49% [at 2.6 µM].

Q: Which max activity does the source give for `CCOc1ccc(-c2nc(CN3CCN(C(=O)Nc4ccc(C)c(C)c4)CC3)c(C)o2)cc1` here?
A: The max activity was 14.4% [at 0.35 µM].

Q: With `CCOc1ccc(-c2nc(CN3CCN(C(=O)Nc4ccc(C)c(F)c4)CC3)c(C)o2)cc1` as the molecule, how does the max activity read?
A: The max activity was 15%.

Q: Which max activity does the source give for `Cc1ccc(-c2nc(CN3CCN(C(=O)Nc4cc(Cl)ccc4C)CC3)c(C)o2)cc1` here?
A: The max activity was 11.2% [at 10 µM].
